Reference: PubChem BioAssay (NCI)
Compounds without any hit were thinned out: in the full panel of roughly 79,000, 15% have a hit. A number with no mark means an inactive call. Activity calls are given as the source filed them. No stated cut-off is given here; in the data, active means growth inhibition above about 70%; inactive means the rest.

Key:
[1] = NCI Yeast Anticancer Drug Screen. Data for the rad50 strain (AID 155);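 further: 0% = growth of vehicle-only cultures of the same strain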; details: S. cerevisiae rad50 strain growth inhibition; at 50.0 µM; stronger effect = higher value
Summary of the method: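 Vehicle-treated cultures provide the reference for the growth inhibition reported for compound-exposed, repair-deficient yeast.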

[2] = NCI Yeast Anticancer Drug Screen. Data for the mec2-1 strain (AID 157); details: S. cerevisiae mec2-1 strain, at 50.0 µM, stronger effect = higher value
Summary of the method: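 Compounds were applied to mec2-1 yeast cells. Their growth was then compared with that of vehicle-treated cultures to give growth inhibition.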

[3] = NCI Yeast Anticancer Drug Screen. Data for the sgs1 mgt1 strain (AID 161);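 further: 0% = growth of cultures given vehicle only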; details: S. cerevisiae sgs1 mgt1 strain, at 50.0 µM, stronger effect = higher value
Summary of the method: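 Yeast cells carrying a defined DNA-repair defect were exposed to test compounds. Growth inhibition was measured relative to vehicle-treated controls.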

[4] = NCI Yeast Anticancer Drug Screen. Data for the cln2 rad14 strain (AID 165);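 further: 0% = growth equal to vehicle treated cultures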; details: S. cerevisiae cln2 rad14 strain, at 50.0 µM, stronger effect = higher value
Summary of the method: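 Strain: cln2 rad14 yeast, altered in cell cycle control and DNA damage repair. Read-out: growth inhibition vs vehicle.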

[5] = NCI Yeast Anticancer Drug Screen. Data for the bub3 strain (AID 167); details: S. cerevisiae bub3 mutant strain, at 50.0 µM, stronger effect = higher value
Summary of the method: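 Mutant yeast screening strain plus compound; vehicle-treated cultures serve as the 0% inhibition reference.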

[6] = NCI Yeast Anticancer Drug Screen. Data for the mlh1 rad18 strain (AID 175); details: S. cerevisiae mlh1 rad18 strain growth inhibition; at 50.0 µM; stronger effect = higher value
Summary of the method: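 A repair-deficient yeast strain is exposed to test compound, and growth is scored relative to vehicle-treated controls.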

| SMILES | growth inhibition [1] | growth inhibition [2] | growth inhibition [3] | growth inhibition [4] | growth inhibition [5] | growth inhibition [6] |
| --- | --- | --- | --- | --- | --- | --- |
| C[N+](C)(C)CCCc1ccc2oc3ccccc3c2c1 | 21.8% | 8.65% | 7.35% | 6.15% | 0.7% | 7.95% |
| NC(=O)CCC1CCCCN1 (stereo unspecified) | 27.2% | 18.8% | 6.5% | 5.7% | 1.85% | 2.2% |
| CN(/N=C\c1ccccc1)C(c1ccccc1)N(C)/N=C/c1ccccc1 (stereo unspecified) | -6.45% | -8.3% | 15.2% | -11.7% | -17.3% | -2.8% |
| NC(=O)N=C(NC(N)=O)NC(N)=O | -17.1% | -21.5% | -10.2% | -18.3% | -6.85% | -17.1% |
| Cn1c(=O)c2c(nc3n2C(CCl)CO3)n(C)c1=O (stereo unspecified) | 40.5% | 12.8% | 7.75% | 9.5% | 34% | 32.4% |
| Cc1ccc(NC(=O)CCC(=O)C2CC(=O)CCC2=O)cc1C (stereo unspecified) | -22.6% | -14.8% | -0.7% | 5.75% | 6.4% | -9.9% |
| CC(=O)Cc1ccc([N+](=O)[O-])cc1 | -0.1% | -9.25% | -15.9% | -41.7% | 4.15% | 12.2% |
| COc1ccc(C(=CCC(C)C2CCC3[C@@H]4C(OC(C)=O)CC5CC(OC(C)=O)CC[C@]5(C)C4CC(OC(C)=O)[C@]23C)c2ccc(OC)cc2)cc1 (stereo partly specified) | 1.2% | 1.4% | -7.9% | 13.5% | 24.1% | -6.05% |
| Nc1nc(N)c2nonc2n1 | -3.7% | -20.8% | -10.8% | -26.2% | -2.85% | 2% |
| Cc1cc2c(cc1C=O)C(C)(C)CCC2 | 9.75% | 0.85% | -6.85% | -32.2% | 2.85% | 26.2% |
| O=C1c2ccccc2C2(Br)C(=O)c3ccccc3C12Br (stereo unspecified) | 98.6% (active) | 99% (active) | 98.8% (active) | 98.5% (active) | 98.5% (active) | 98.9% (active) |
| N#CCCN(CCC#N)c1ccc(CC2C(=O)N(c3cccc(S(=O)(=O)O)c3)N=C2C(=O)O)cc1 (stereo unspecified) | -19.4% | -26.8% | -23.1% | 6.65% | -15.9% | -32.1% |
| COc1ccccc1/C=C1\CCC(CCN(C)C)(C2=CCCC2)C1=O (stereo unspecified) | -3.05% | -11.8% | -27.5% | 11.1% | -17.7% | 24.4% |
| CC1(C)Cc2[nH]c3ccccc3c(=O)c2-c2nc3ccccc3c(=O)n21 | -5.35% | 6.05% | 4.8% | -35.6% | -2.2% | -12.9% |
| CN(C)CC1CCCCCC(Br)C1O (stereo unspecified) | -5% | 14.6% | -1.15% | -24.8% | -10.7% | 21.7% |
| COc1ccc(/C=C2\N=C(SC)NC2=O)cc1 | -8.35% | 0.2% | 25.9% | 0.95% | 2% | -24.9% |
| COc1cc(OC)c(C(=O)/C=C/c2ccccc2)c(O)c1OC | 24.8% | -7.8% | 20.9% | -45.2% | -15.1% | 30.6% |
| Cc1ccc2sc3cc(=O)cc(C)c-3nc2c1 | 14.7% | 0.7% | -15.1% | 8.35% | 38.4% | 25.4% |
| COC(=O)C(CS)NC(=O)CNC(=O)CNC(=O)C(CCCCNC(=O)OCc1ccccc1)NC(=O)CNC(=O)C(CSC(c1ccccc1)(c1ccccc1)c1ccccc1)NC(=O)OCc1ccccc1 (stereo unspecified) | -16.2% | 2.75% | -10.7% | -17.2% | -25.2% | 0.2% |
| CCN(CC)CCCNc1ccc(-c2cc(OC)cc3cccnc23)cc1 | -5.95% | -17.1% | -0.05% | -14.1% | 6% | 4.4% |
| CC(C)CCNCC(C)(C)OC(=O)c1ccc([N+](=O)[O-])cc1 | 34.6% | 19.2% | 51.9% | 31.3% | 30.4% | 33.2% |

| SMILES | growth inhibition [1] | growth inhibition [2] | growth inhibition [3] | growth inhibition [4] | growth inhibition [5] | growth inhibition [6] |
| --- | --- | --- | --- | --- | --- | --- |
| COc1ccc(C2OC3=C(Nc4ccc([N+](=O)[O-])cc4N3)C2=O)cc1 (stereo unspecified) | -7.25% | -19.3% | -16.8% | -5.35% | -37.9% | -5.8% |
| Cc1ccc(-c2nn[nH]n2)cc1[N+](=O)[O-] | 5.65% | 8.6% | -0.65% | -11% | -21.9% | 16.1% |
| OCc1ccccc1CN1CCCC1 | 8.65% | 1.15% | 17.8% | -40.1% | 8.1% | -14.3% |
| O=C(NCCc1c[nH]c2ccccc12)C(F)(F)F | -15.8% | 7.6% | 18.2% | 6.85% | 29.2% | 0.3% |
| COc1cc(C(=O)O)cc(OC)c1OC(C)=O | 6.65% | -7% | 3.8% | 9% | -34.7% | -8.65% |
| CCN1CCC(O)(c2ccc(Oc3ccc(F)cc3)cc2)C(C(=O)c2ccc(Oc3ccc(F)cc3)cc2)C1 (stereo unspecified) | 20.1% | 2.9% | 14.6% | 5.95% | 5.65% | 29.9% |
| CNC(=O)OCCCCCCCCCCOC(=O)NC | 2.8% | -0.1% | 6.2% | -23.7% | -17.9% | 4.65% |
| Cc1cc(N(CCCOS(C)(=O)=O)CCCOS(C)(=O)=O)ccc1C=Nc1cc(Cl)c(O)c(Cl)c1 | 31.7% | 21.4% | 62.8% | 8.65% | 34.7% | 54.5% |
| CC(CCC(=O)CS(C)=O)C1CCC2C3CCC4CCCCC4(C)C3CCC12C (stereo unspecified) | 34.1% | -20.4% | 25.8% | 11.6% | -4% | 0.95% |
| CCOC(=O)Cn1c(=O)c2ccccc2c2cc([N+](=O)[O-])ccc21 | -6.45% | 11.3% | 13.2% | 5.95% | -3.65% | -11.7% |
| O=C1OC(=O)c2c(Cl)c(Cl)c(Cl)c(Cl)c21 | 8.55% | -0.15% | 23.9% | -34.9% | -6.25% | 2.5% |
| COC1(C)C=NCC(C)(C)NC(=O)C(C)(OC)C=NCC(C)(C)NC1=O (stereo unspecified) | -12.4% | -27.6% | -29.4% | -16.4% | -21.6% | -26.5% |
| O=C(Nc1ccccc1)c1nccc2ccccc12 | 1.45% | 13% | -6.45% | -17.1% | 9.4% | -3.95% |
| O=C(O)CCC(=O)NC(c1ccccc1)(c1ccccc1)c1ccccc1 | -17.4% | -9.45% | -0.15% | -37.1% | 3.2% | 3.1% |
| O/N=C1\CCc2nonc2\C1=N/Nc1ccccc1 | -2.05% | 2.8% | -2.35% | 1.45% | 7% | -1.9% |
| COc1ccc(C(=O)/C=C/c2ccccc2)c(O)c1OC | -7.45% | -1.85% | 8.1% | -0.95% | 9.95% | -7.1% |
| Oc1c(Cl)cc(Cl)cc1/C=N/c1nc(-c2ccc(Cl)cc2)cs1 | 52.1% | 26.1% | 61.3% | 28.1% | 38.8% | 35% |
| CC1(C)C/C(=C\c2cccc(Cl)c2)C(=O)c2ccccc21 | 11.8% | 16.6% | -0.75% | -12.8% | -5.65% | 7.4% |
| CC(=O)Nc1ccc(N(C)C)c(C)c1 | -6.65% | -7.55% | -1.85% | -7.75% | 12.9% | -10.2% |
| Cc1nnc2n(c1=O)CCCN2C | -0.35% | 6.2% | 11.6% | -11.8% | 15.8% | 13.4% |
